Results: publication PMC4336329 (PLoS ONE, 2015)
Out of some 310,000 compounds screened, about 2,200 (0.71%) showed an effect of 50% or more. Effects have a minus sign here. The sample as a whole holds a higher share of strong results than the screen did.

biological target: human ether-à-go-go-related gene (hERG) potassium channel (human, UniProt Q12809); assay: primary screen, population patch clamp on CHO cells stably expressing hERG; higher = less effect of the substance
Protocol: Briefly, Chinese hamster ovary (CHO) cells stably expressing the hERG channel were dislodged from tissue culture flasks and dispensed into PPC plates. […] During the recording, background leak currents were estimated by a 100 ms step to -80 mV from an initial holding potential of -70 mV and subtracted from the subsequent current measurement. The campaign was conducted in two phases using slight differences in recording protocol. In the first phase, the initial voltage pulse used a 100 ms step to -30 mV from a holding potential of -70 mV, a 2 s conditioning step to +25 mV, and a 2 s test step to -30 mV. During the second phase of the screen, the potential during the conditioning step was raised to +45 mV. In both phases of the campaign, a secondary voltage pulse was applied using the same parameters as the second phase initial pulse. The initial and secondary pulses were applied in the absence of compound, and upon application of 1 μM and 10 μM test concentrations. Small molecule effects on hERG current density were quantified by […].

Sequence of human ether-à-go-go-related gene (hERG) potassium channel (Q12809 whole entry, looked up): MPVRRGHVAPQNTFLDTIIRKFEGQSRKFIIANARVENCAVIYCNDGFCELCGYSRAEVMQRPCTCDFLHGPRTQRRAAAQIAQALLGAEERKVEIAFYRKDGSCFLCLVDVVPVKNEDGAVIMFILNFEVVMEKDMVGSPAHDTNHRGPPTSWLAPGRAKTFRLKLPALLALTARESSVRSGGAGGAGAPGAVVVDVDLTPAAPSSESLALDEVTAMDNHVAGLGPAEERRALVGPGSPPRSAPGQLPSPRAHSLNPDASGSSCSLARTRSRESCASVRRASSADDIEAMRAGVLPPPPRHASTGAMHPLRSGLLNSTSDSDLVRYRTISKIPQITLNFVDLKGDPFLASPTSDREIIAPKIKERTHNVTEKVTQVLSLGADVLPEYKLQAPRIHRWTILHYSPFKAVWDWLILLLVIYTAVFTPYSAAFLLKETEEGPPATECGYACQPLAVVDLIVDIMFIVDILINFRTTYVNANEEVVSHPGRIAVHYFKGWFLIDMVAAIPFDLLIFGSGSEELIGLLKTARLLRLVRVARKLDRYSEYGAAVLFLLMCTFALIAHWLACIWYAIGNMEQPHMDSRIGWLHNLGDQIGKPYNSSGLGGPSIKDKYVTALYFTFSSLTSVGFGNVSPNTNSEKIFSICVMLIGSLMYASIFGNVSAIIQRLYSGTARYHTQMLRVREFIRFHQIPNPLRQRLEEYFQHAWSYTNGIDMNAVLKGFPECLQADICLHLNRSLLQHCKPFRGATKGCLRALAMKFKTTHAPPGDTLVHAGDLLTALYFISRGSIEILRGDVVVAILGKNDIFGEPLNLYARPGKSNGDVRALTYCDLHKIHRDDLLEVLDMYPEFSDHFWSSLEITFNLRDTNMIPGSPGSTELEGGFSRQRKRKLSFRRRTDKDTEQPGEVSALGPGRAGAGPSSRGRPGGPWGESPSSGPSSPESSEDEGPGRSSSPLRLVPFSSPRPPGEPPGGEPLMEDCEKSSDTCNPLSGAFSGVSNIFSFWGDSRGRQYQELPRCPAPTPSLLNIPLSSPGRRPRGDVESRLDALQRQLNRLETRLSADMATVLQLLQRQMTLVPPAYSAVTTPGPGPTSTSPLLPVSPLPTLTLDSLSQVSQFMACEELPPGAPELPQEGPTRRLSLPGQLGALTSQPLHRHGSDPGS

Row | SMILES | hERG current change (%, negative = inhibition) at 1uM [%]
1 | COc1ccc(OC)c(NC(=O)CSc2nc(=O)n(Cc3ccccn3)c3c2CCC3)c1 | -2.43
2 | Cl.OC(CN1C2=NCCN2c2ccccc21)c1ccc2c(c1)OCO2 (stereo not shown) | -27.7
3 | CCC1=Nc2ccccc2NC2=C1C(=O)CCC2.Cl | -18.7
4 | O=C(Nc1ccnn1C1CCN(Cc2ccc(Cl)cc2)CC1)C1CCCC1 | -37.2
5 | CC(C)N1CCN(Cc2cccn2-c2ccccn2)CC1CCO (stereo not shown) | -16
6 | COc1ccc(C(=O)C2CCCN(Cc3ccc(F)cc3F)C2)cc1F (stereo not shown) | 3.8
7 | COc1ccc(CC2(CO)CCN(C(=O)NCc3ccccc3)CC2)cc1 | 10.4
8 | CC(C(=O)N1CCc2ccccc21)N1CCN(Cc2ccccc2)CC1 (stereo not shown) | 4.18
9 | Cc1ccc2c(c1)nnn2C1CCN(CC(=O)Nc2ccc(F)cc2)CC1 | -20.7
10 | C[C@H](CCC(=O)O)[C@H]1CC[C@H]2[C@@H]3CC[C@@H]4C[C@H](O)CC[C@]4(C)[C@H]3CC[C@]12C | 15.8
11 | COC(=O)c1ccc(CN2CCC(n3nccc3NC(=O)C3CC3)CC2)cc1 | -6.68
12 | COc1ccc(N2CCN(C(=O)CCCSc3nc4ccccc4[nH]3)CC2)cc1 | -29.6
13 | COc1ccc(F)c(CN2CCC(CO)(Cc3cccc(C(F)(F)F)c3)CC2)c1 | -1.43
14 | CSc1ccc(CN(C)CC(=O)NCc2ccccc2)cc1 | -11.1
15 | CCCc1[nH]n(-c2ccc([N+](=O)[O-])cc2)c(=O)c1C=NCCN1CCNCC1 | -9.24
16 | COc1ccc(N2CCN(CCC(N)=O)CC2)cc1 | 14.6
17 | CN(C)c1ccc(CNc2nc(-c3ccccc3)nn2S(C)(=O)=O)cc1 | 14.6
18 | Cc1ccc(-n2cccc2/C=C2/C(=N)N3C(=NC2=O)SN=C3S(C)(=O)=O)cc1Cl | 11.1
19 | O=C(CSc1nc2c(sc3ccccc32)c(=O)n1CCc1ccccc1)NCc1ccco1 | 2.54
20 | CCn1ccnc1CN1CCCC(C(=O)c2cccc(C(F)(F)F)c2)C1 (stereo not shown) | 1.55
21 | CC1Cc2cc(/C(O)=C3\C(=O)C(=O)N(Cc4ccncc4)C3c3ccccc3F)ccc2O1 (stereo not shown) | 17.9
22 | COc1ccc(CN2CCC(C(=O)c3ccc(Cl)cc3)CC2)cc1 | -80.9

Row | SMILES | hERG current change (%, negative = inhibition) at 1uM [%]
23 | COc1ccc(C)cc1S(=O)(=O)N(CC(=O)N1CCCC1)c1ccccc1 | 4.54
24 | N/C(Cc1ccc([N+](=O)[O-])cc1)=N\OC(=O)c1ccc(Br)cc1 | -3.44
25 | Cc1cc(N2CCN(S(=O)(=O)c3ccc4ccccc4c3)CC2)n2ncnc2n1 | -48.4
26 | CCCN(C(=O)CSc1nnc2ccccn12)C1CCS(=O)(=O)C1 (stereo not shown) | 10.4
27 | CSCCC(NS(=O)(=O)c1ccccc1F)C(=O)NCCCn1nc(C)cc1C (stereo not shown) | -1.95
28 | CCOc1ccccc1NC(=O)CSc1nc2cccnc2n1C | 5.84
29 | Cc1ccc(CN2CCC(c3cc(-c4ccc(Cl)cc4)n[nH]3)CC2)cc1 | -78.1
30 | CC(C)(C)OC(=O)N1CCC(c2cc(-c3cccs3)n[nH]2)CC1 | 4.89
31 | Cl.OC(CN1C2=NCCCN2c2ccccc21)c1ccc2c(c1)OCO2 (stereo not shown) | -68.6
32 | C/C=C/c1ccc(OC(C)=O)c(OC)c1 | 8.76
33 | CCOC(=O)c1c2ccc(OCC(=O)NN)cc2n2ccccc12 | 13.3
34 | Cc1ccc2sc(NNC(=O)c3ccc4c(c3)OCCO4)nc2c1C | 8.2
35 | CC(=O)N/C(=N/c1nc(C)cc(C)n1)Nc1ccc(C)cc1C | 4.11
36 | COCCNC(=O)CSc1nc2sccc2c(=O)n1-c1ccccc1 | 16.6
37 | Cc1ccc(S(=O)(=O)N(C(=O)c2ccncc2)c2ccc3oc4c(c3c2)CCCC4)cc1[N+](=O)[O-] | 19.2
38 | CCOC(=O)Nc1c(C(=O)OC)[nH]c2cc(OC)ccc12 | -3.1
39 | Fc1ccc(CSc2ccc3nnc(-c4cccnc4)n3n2)cc1 | -31.8
40 | CCN(CC)C(=O)CN1C(=O)COCC1=O | 5.42
41 | Cc1cc(Cl)ccc1N(CC(=O)NCc1ccc2c(c1)OCO2)S(C)(=O)=O | 3.99
42 | O=C1C2CCCN2C(=O)N1CCCCN1CCN(c2ccccc2)CC1 (stereo not shown) | 1.66
43 | N=c1nc(N)nc2n1NC(c1ccc(F)cc1)=CS2 | -3.69
44 | CCOc1ccc(C2NC(=O)c3n[nH]c(C)c32)cc1 (stereo not shown) | 9.09

Row | SMILES | hERG current change (%, negative = inhibition) at 1uM [%]
45 | COC(=O)c1cc2c(ccn2-c2ccc(F)cc2)n1Cc1ccc(OC)cc1 | 0.901
46 | CCc1ccc2c(CN3CCN(Cc4ccccc4)CC3)cc(=O)oc2c1 | -84.6
47 | CCCc1cc(=O)oc2cc(C)cc(OCC(=O)Nc3ccc(CN4CCOCC4)cc3)c12 | 10.4
48 | CCCCC(=O)N1CCN(c2ccc(OC)cc2[N+](=O)[O-])CC1 | -54.5
49 | Cc1ccc(C(=O)NCCNS(=O)(=O)c2ccccc2)cc1 | -1.17
50 | CCCc1cc(C(=O)Nc2ccc(Cl)cn2)cs1 | 9.72
51 | CCC1(CC)C(=O)NC(=O)NC1=NCCc1c[nH]c2ccccc12 | 21.2
52 | CCn1c(SCC(=O)NC2CCS(=O)(=O)C2)nnc1-c1ccccc1 (stereo not shown) | 6.72
53 | COc1ccc(/C=N/NC(=O)c2ccc(Br)cc2)cc1CN1CCOCC1 | -23.8
54 | CCCCCn1c(=O)c(C(=O)c2ccccc2)nc2ccccc21 | -52.5
55 | COc1cccc(N2CCN(S(=O)(=O)c3ccc(-c4coc(C)n4)cc3)CC2)c1 | 11.7
56 | CCN(CC)c1ccc(NC(=O)CN2CCN(CC(=O)Nc3ccc(F)cc3)CC2)cc1 | -84.5
57 | CCOC(=O)C1(CCOc2ccccc2)CCN(Cc2cccc(-n3cccn3)c2)CC1 | -68.5
58 | C=CCNC(=O)/C(=C\c1ccc(OC)cc1)NC(=O)c1ccc([N+](=O)[O-])cc1 | -64.7
59 | O=C(Cc1ccc(Br)cc1)Nc1cccc(-c2cn3c(n2)SCC3)c1 | 12.2
60 | O=C(COC(=O)CN1C(=O)c2ccccc2C1=O)Nc1cccc(F)c1 | 5.95
61 | CC1CC(C)CN(C(=O)c2cc3cc(Br)cc(Br)c3o2)C1 (stereo not shown) | 11.6
62 | N=c1c(C(=O)NCc2ccc(F)cc2)cc2c(=O)n3ccccc3nc2n1Cc1cccnc1 | -80.3
63 | COc1cc(Nc2c3c(nc4ccccc24)CCC3)cc(OC)c1OC | -19.4
64 | O=C(Cc1ccc(F)cc1)Nc1c(C(=O)N2CCN(c3ncccn3)CC2)oc2ccccc12 | -8.61
65 | O=C(ON=C1CCN(c2ccc([N+](=O)[O-])cc2)CC1)c1ccccc1 | -26
66 | COc1ccc(CCN2CC(C(=O)O)CC2=O)cc1OC (stereo not shown) | 2.95

Row | SMILES | hERG current change (%, negative = inhibition) at 1uM [%]
67 | Cc1ccc(CN2CCN(Cc3cccc(C)n3)CC2CCO)cc1 (stereo not shown) | -2.38
68 | COCCNC(=S)Nc1ccc2nc(N3CCCC3)cc(C)c2c1 | -50.5
69 | COc1ccc(C(=O)N2CCN(c3cccc(Cl)c3)CC2)cc1S(=O)(=O)NC1CC1 | -79.6
70 | CCCN1CCN(C(=O)c2oc3ccccc3c2NC(=O)COc2ccc(OC)cc2)CC1 | -46.3
71 | COc1ccc(C(=O)NC2CC2)cc1OC1CCN(Cc2ccc(Cl)cc2)CC1 | -86.8
72 | COc1ccc(CNC(=S)NC2CCCC2)cc1 | 9.23
73 | O=C(c1cccn2c(=O)c3ccccc3nc12)N1CCN(Cc2ccc3c(c2)OCO3)CC1 | -54.4
74 | CCOc1ccccc1NC(=O)CSc1nnc(Cc2cccn2C)n1-c1ccc(F)cc1 | -8.2
75 | COc1ccc(OCC(=O)N/N=C(\C)CC(=O)Nc2ccc(OC)cc2[N+](=O)[O-])cc1 | -61.8
76 | O=[N+]([O-])c1ccc(N(CC(O)CN2CCCCC2)S(=O)(=O)c2ccccc2)cc1 (stereo not shown) | -79.5
77 | COc1cccc(C(=O)NCCCN2CCN(CCCNC(=O)c3cccc(OC)c3)CC2)c1 | -65.2
78 | c1ccc(-c2noc(-c3ccc4c(c3)OCO4)n2)nc1 | 14.3
79 | COc1ccccc1COCC(O)CNCC1(N2CCCCC2)CCCCC1.O=C(O)C(=O)O (stereo not shown) | 0.206
80 | Cc1ccc(Cn2c(CN3CC(C)OC(C)C3)nc3c2c(=O)[nH]c(=O)n3C)cc1 (stereo not shown) | -3.88
81 | C=CCn1c(=N)n(CC(O)COc2ccccc2OC)c2ccccc21.Cl (stereo not shown) | -43.5
82 | CC1CN(CC(O)COC(c2ccc(Cl)cc2)c2ccc(Cl)cc2)CC(C)O1.Cl (stereo not shown) | -2.64
83 | O=C(c1ccc(OC2CCN(CCc3ccccc3)CC2)cc1)N1CCCC1 | -1.63
84 | CC1CCCN(C(=O)CSc2cnc3ccccc3n2)C1 (stereo not shown) | -9.88
85 | Cc1nc(C)n(CC(O)COc2ccc3ccccc3c2)n1 (stereo not shown) | -0.527
86 | CC(C)N(C)NC(=S)Nc1ccccc1 | 8.22
87 | O=C(Nc1ccnn1C1CCN(C/C=C/c2ccccc2)CC1)c1ccccc1Cl | -92.1
88 | CC(=O)c1ccc(NS(=O)(=O)c2ccc3c(c2)N(C)CCO3)cc1 | 1.5
